Consider seven compounds from PubChem BioAssay (NCI).

Structures are written as SMILES. About 83,000 compounds went through this panel and 20% of them were active in at least one assay; those are over-represented in the sample as a whole.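 Treatment: one concentration, 48 hours, 96-well format. Scoring: percent growth, with anything below 10 considered active.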 Values without a mark were called inactive. Activity calls are given as the source filed them.

What all share (assay): NCI-60 one-dose screen, 48 h (100 = growth as untreated, 0 = no growth, -100 = all killed)
Settings in all cases: 10 µM unless noted

The subject of experiment [1] is HCT-15 colon.
In experiment [2] the test system is HT29 colon.
For experiment [3], the system named is SNB-75 CNS.
For experiment [4], the system named is SNB-19 CNS.
The test system of experiment [5] is U251 CNS.
Experiment [6] has as its system PC-3 prostate.
Experiment [7] deals with SK-MEL-5 melanoma.
Experiment [8] concerns UACC-62 melanoma.
The test system of experiment [9] is LOX IMVI melanoma.
Experiment [10] concerns SK-MEL-28 melanoma.
In experiment [11] the test system is SK-MEL-2 melanoma.
For experiment [12], the system named is EKVX NSCLC.
The subject of experiment [13] is SN12C renal.
The test system of experiment [14] is UO-31 renal.
The test system of experiment [15] is TK-10 renal.
In experiment [16] the test system is ACHN renal.
The test system of experiment [17] is CAKI-1 renal.
Experiment [18] concerns A498 renal.
Experiment [19] has as its system CCRF-CEM leukemia.
The subject of experiment [20] is MOLT-4 leukemia.

As to `COc1cc(/C=C2/C(=O)Nc3ccc(Cl)cc32)ccc1OCc1ccc(Cl)cc1`, the growth in experiment [1] was 86.5%; in [2], 94.1%; in experiment [3], 77.7%; in experiment [4], 91.3%; in experiment [5] it was 50.7%; in experiment [6], 84.2%. Moreover, the growth in [7] is 89.2%; in [8], 70.2%; in experiment [9], 68.3%; in experiment [10], 103%; in experiment [11] it was 107%; in experiment [12] it was 88.5%. For the same compound, the growth in experiment [13] is 88.9%; in [14], 74.3%; in [15] it was 129%; in experiment [16] it was 52.7%; in experiment [17] it was 83.3%; in experiment [18], 93.4%. The growth in [19] is 69.5%; in experiment [20], 76.7%.

As to `CS(=O)(=O)c1ccc(/C(=N/N=C(N)N)c2ccc(F)cc2)cc1`, the growth in experiment [1] was 74.9%; in experiment [2], 91.5%; in [3] it was 94.6%; in experiment [4] it was 63%; in experiment [5], 67.2%; in [6] it was 73.9%. Further, the growth was 82.8% in [7]; 74.6% in [8]; 54.4% in experiment [9]; 95.5% in experiment [10]; 97.2% in experiment [11]; 85.3% in experiment [12]. For the same compound, the growth was 106% in experiment [13]; 92.7% in experiment [14]; 92% in experiment [15]; 98% in experiment [16]; 51.4% in [17]; 88.8% in experiment [18]. For the same compound, the values for the growth in experiment [19] and in experiment [20] were 74.9% and 103%, respectively.

Consider `CCN(CC)S(=O)(=O)c1ccc(-c2nc(C(Cl)Cl)nc3cc(C)nn23)cc1`, for which the growth in experiment [1] was 1.86% (active); in [2], 5.07% (active); in [3], 46.7%; in experiment [4], 46.2%; in experiment [5] it was 8.28% (active); in experiment [6] it was 31.1%. Besides, the growth in experiment [7] is 78.3%; in experiment [8], 49.9%; in experiment [9] it was 35.6%; in experiment [10], 23.3%; in [11] it was 89.4%; in experiment [12] it was 25.8%. Also, the growth in experiment [13] was 58.6%; in experiment [14], 46.4%; in experiment [15], 79.4%; in experiment [16], 8.7% (active); in [17], 29.6%; in [18] it was 74.8%. Besides, the growth in experiment [19] was 48.9%; in experiment [20], 36.1%.

As for `CCOC(=O)c1c(N)c(C#N)cn1Cc1ccc(Cl)cc1Cl`, the growth in experiment [1] is 48.8%; in experiment [2], 80.4%; in experiment [3] it was 47.3%; in experiment [4], 68.7%; in [5], 64.1%; in [6], 71.5%. Also, the growth in experiment [7] is 78%; in experiment [8], 59.8%; in experiment [9] it was 78.8%; in experiment [10], 92.6%; in experiment [11], 94.2%; in [12], 81.8%. The growth in [13] is 81.2%; in experiment [14], 59.9%; in [15], 69.8%; in [16], 87.4%; in experiment [17], 62.4%; in experiment [18], 73.5%. Further, the growth is 84.6% in experiment [19] and 65.1% in [20].

With `C=C(C)[C@@H]1CC[C@]2(C(=O)O)CC[C@]3(C)[C@H](CC[C@@H]4[C@@]5(C)C/C(=C/c6ccccn6)C(=O)C(C)(C)[C@@H]5CC[C@]43C)[C@@H]12`, the growth in experiment [1] was 18.9%; in experiment [2], 40.8%; in [3], 61.1%; in [4], 50.3%; in [5], 27.9%; in experiment [6], 28.4%. For the same compound, the growth was 31.8% in experiment [7]; 40.1% in [8]; 34.6% in experiment [9]; 64% in experiment [10]; 68.5% in experiment [11]; 33.3% in [12]. Besides, the growth in experiment [13] is 41.1%; in [14], 35.8%; in experiment [15], 60.8%; in [16], 35.9%; in experiment [17] it was 26.8%; in [18], 61.7%. In addition, the growth in [19] is 21.8%; in [20], 29.4%.

For the compound `CCOC(=O)c1c(NC(=O)c2cccc(C(F)(F)F)c2)sc2c1CCC(=O)C2`, the growth in experiment [1] was 18.9%; in experiment [2], 65.4%; in [3], 31.6%; in [4], 21.4%; in experiment [5], 3.77% (active); in experiment [6], 3.56% (active). Moreover, the growth in experiment [7] was 38%; in [8], 30.9%; in [9] it was 9.07% (active); in experiment [10] it was 89.2%; in experiment [11], 71.9%; in [12] it was 39.4%. Also, the growth in [13] was 42.9%; in [14] it was 7.65% (active); in experiment [15], 54.9%; in experiment [16] it was 8.52% (active); in experiment [17] it was 23.9%; in experiment [18] it was 106%. Also, the growth in experiment [19] was 8.47% (active); in experiment [20] it was 36.8%.

As for `CN1CCN(Cc2ccc(NC(=O)c3cncc(C#Cc4cnc5ccc(N)nn45)c3)cc2C(F)(F)F)CC1`, the growth in [1] was 49.5%; in experiment [2] it was 5.96% (active); in experiment [3] it was 57.7%; in experiment [4] it was 35%; in [5] it was 54.6%; in experiment [6] it was 36.9%. In addition, the growth in [7] is 60.8%; in experiment [8], 70.8%; in experiment [9], -63% (active); in experiment [10], 41.2%; in experiment [11], -27.9% (active); in experiment [12], 37.1%. Moreover, the growth in experiment [13] was 15.7%; in [14] it was 96.3%; in [15], 40.4%; in experiment [16], 27.7%; in experiment [17], 13.8%; in experiment [18], 67%. Further, the values for the growth in experiment [19] and in experiment [20] were 11.8% and 7.21% (active), respectively.
